From PubChem BioAssay AID1159580 (chemical genetic matrix, 2015)
Values joined by “and” are separate entries in the source; they are usually repeats but may differ in a detail not shown here. Identical values can stand only once. Hit rate of the full screen: of about 5,500 compounds, about 2,000 (36%) were called active. Roughly 18% stayed inconclusive and do not appear here. Rule as the data show it: active = normalized growth mostly below about 0.91 (no sharp cut-off); inconclusive = no clear call, values can overlap the other calls; inactive = mostly above about 0.92. The list shows a part of the results.

Assay: chemical genetic growth profiling, strain panel (AID 1159580);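 also: tested at 20 µM; growth read once vehicle control cultures reached saturation at 30 °C; 1 = growth at the plate median or of vehicle wells; lower values mean less growth of the strain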
Conditions: S. cerevisiae deletion strains, growth OD

Measured: normalized growth

CC(=O)OCC(=O)[C@@]1(O)CCC2C3C[C@H](C)C4=CC(=O)C=CC4(C)C3[C@@H](O)CC21C (stereo partly specified)
inactive: locus YAL013W, strain DEP1, hits give low values 1.01 | locus YAL021C, strain ccr4, hits give low values 1.03 | locus YAL026C, strain drs2, hits give low values 1.03 | locus YAL030W, strain snc1, hits give low values 1.01 | locus YBL061C, strain skt5, hits give low values 1.01 | locus YBR009C, strain hhf1, hits give low values 0.985 | locus YBR021W, strain FUR4, hits give low values 0.968 | locus YBR023C, strain chs3, hits give low values 1.02 | locus YBR171W, strain sec66, hits give low values 1.03 | locus YBR229C, strain ROT2, hits give low values 1.01 | locus YBR231C, strain swc5, hits give low values 1.01 | locus YBR279W, strain paf1, hits give low values 1.01 | locus YCL011C, strain gbp2, hits give low values 1.02 | locus YCL016C, strain dcc1, hits give low values 1.01 | locus YCL029C, strain bik1, hits give low values 1.01 | locus YCL061C, strain MRC1, hits give low values 1.03 | locus YCL069W, strain vba3, hits give low values 1.03 | locus YCR088W, strain abp1, hits give low values 1.02 | locus YDL005C, strain med2, hits give low values 1.01 | locus YDL035C, strain GPR1, hits give low values 1.01 | locus YDL040C, strain nat1, hits give low values 1.01 | locus YDL074C, strain BRE1, hits give low values 0.994 | locus YDL101C, strain DUN1, hits give low values 1.01 | locus YDL134C, strain PPH21, hits give low values 1.01 | locus YDL185W, strain tfp1, hits give low values 1.01 | locus YDL192W, strain arf1, hits give low values 1 | locus YDR001C, strain nth1, hits give low values 1.01 | locus YDR069C, strain doa4, hits give low values 1.02 | locus YDR101C, strain arx1, hits give low values 1 | locus YDR137W, strain rgp1, hits give low values 1.03 | locus YDR150W, strain NUM1, hits give low values 1.01 | locus YDR159W, strain sac3, hits give low values 0.995 | locus YDR162C, strain NBP2, hits give low values 0.992 | locus YDR195W, strain ref2 1.01 | locus YDR297W, strain sur2, hits give low values 0.994 | locus YDR318W, strain mcm21, hits give low values 1.01 | locus YDR334W, strain swr1, hits give low values 1.02 | locus YDR335W, strain msn5, hits give low values 1.02 | locus YDR388W, hits give low values 1.01 | locus YDR392W, strain spt3, hits give low values 1.03 | locus YDR502C, strain sam2, hits give low values 0.989 | locus YEL003W, strain gim4, hits give low values 1.02 | locus YEL037C, strain rad23, hits give low values 1.02 | locus YEL061C, strain CIN8 (second series), hits give low values 1.02 | locus YEL061C, strain CIN8, hits give low values 1.01 | locus YER015W, strain faa2, hits give low values 1.01 | locus YER016W, strain bim1, hits give low values 1.03 | locus YER110C, hits give low values 1.01 | locus YER111C, strain swi4, hits give low values 1.02 | locus YER155C, strain BEM2 (second series), hits give low values 1.05 | locus YER155C, strain BEM2, hits give low values 1.01 | locus YER167W, strain BCK2, hits give low values 1.01 | locus YFR010W, strain ubp6, hits give low values 0.996 | locus YGL078C, strain dbp3, hits give low values 1 | locus YGL086W, strain mad1, hits give low values 1.02 | locus YGL167C, strain pmr1, hits give low values 1.02 | locus YGL173C, strain kem1, hits give low values 1.03 | locus YGL227W, strain vid30, hits give low values 1.02 | locus YGL240W, strain doc1, hits give low values 1 | locus YGL248W, strain PDE1, hits give low values 1 | locus YGL253W, strain hxk2, hits give low values 1.01 | locus YGR078C, strain PAC10, hits give low values 0.996 | locus YGR135W, strain pre9, hits give low values 0.982 | locus YGR229C, strain SMI1, hits give low values 1 | locus YGR252W, strain gcn5, hits give low values 1.03 | locus YHR013C, strain ard1, hits give low values 1.03 | locus YHR027C, strain rpn1, hits give low values 1.01 | locus YHR030C, strain SLT2, hits give low values 1.01 | locus YHR079C, strain IRE1 (second series), hits give low values 1.01 | locus YHR079C, strain IRE1, hits give low values 1.02 | locus YHR094C, strain hxt1, hits give low values 1.01 | locus YHR129C, strain ARP1, hits give low values 1.02 | locus YHR142W, strain chs7, hits give low values 1.01 | locus YHR200W, strain rpn10, hits give low values 1 | locus YIL066C, strain RNR3, hits give low values 1.02 | locus YIL073C, strain SPO22, hits give low values 1.03 | locus YIL125W, strain kgd1, hits give low values 1.01 | locus YIR030C, strain dcg1, hits give low values 0.997 | locus YJL092W, strain hpr5, hits give low values 1.02 | locus YJL095W, strain BCK1 (second series), hits give low values 1.01 | locus YJL095W, strain BCK1, hits give low values 1.01 and 1.02 | locus YJL115W, strain asf1, hits give low values 1.02 | locus YJL129C, strain trk1, hits give low values 1.02 | locus YJL134W, strain LCB3, hits give low values 1 | locus YJL154C, strain vps35, hits give low values 1.02 | locus YJL164C, strain tpk1, hits give low values 1.01 | locus YJL166W, strain qcr8, hits give low values 1.01 | locus YJL168C, strain set2, hits give low values 1.01 | locus YJL187C, strain SWE1 (second series), hits give low values 1.02 | locus YJR043C, strain POL32, hits give low values 0.999 | locus YJR066W, strain TOR1, hits give low values 0.99
